# CHO-K1 Ca antag: nonselective inhibitor or artifact in parental CHO-K1 cells | ATP-induced calcium, Fluo-8 fluorescence | inhibition, % at 3 µM | 360,000 tested, 0.6% active;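 active = inhibition above a per-plate cutoff, the plate's mean sample inhibition plus 3 SD, cut at about 24% in these data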;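 note: 0% = DMSO plus EC80 ATP and 100% = DMSO alone without ATP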
# CHO-K1 Ca ag: M1 agonist counterscreen hit in parental CHO-K1 cells; Fluo-8 calcium fluorescence; scaled to maximal ATP response, vehicle zero; 360,000 tested, 0.48% active; activation, % at 3 µM; in the data active = activation above about 15%;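 note: untransfected CHO-K1 host cells lacking M1 receptor as counterscreen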
# M1 antag: human CHRM1 antagonism; CHO-K1 hM1, Fluo-8 calcium fluorescence, ACh EC80 antagonist; P11229; 360,000 tested, 1.3% active; inhibition, % at 3 µM; AID 588852;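 active = percent inhibition above its own plate's cutoff, namely the mean of that plate's compound wells plus 3 SD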;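 note: peak over basal fluorescence ratio during 140 s after agonist addition; 0% = ACh EC80 plus DMSO and 100% = DMSO alone without agonist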
# Target sequence (P11229 whole entry, looked up): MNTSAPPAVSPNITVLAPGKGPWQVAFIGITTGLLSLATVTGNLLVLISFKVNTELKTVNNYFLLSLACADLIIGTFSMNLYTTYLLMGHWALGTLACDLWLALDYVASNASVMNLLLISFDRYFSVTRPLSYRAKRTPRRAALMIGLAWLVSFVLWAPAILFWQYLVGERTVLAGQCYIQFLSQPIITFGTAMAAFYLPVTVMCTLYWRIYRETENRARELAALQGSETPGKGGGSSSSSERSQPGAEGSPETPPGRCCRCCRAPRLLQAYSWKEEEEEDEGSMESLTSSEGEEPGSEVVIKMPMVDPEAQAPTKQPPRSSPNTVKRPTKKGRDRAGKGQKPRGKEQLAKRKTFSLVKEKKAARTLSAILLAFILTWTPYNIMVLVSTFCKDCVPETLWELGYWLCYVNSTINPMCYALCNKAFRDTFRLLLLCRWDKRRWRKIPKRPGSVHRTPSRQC
# M1 PAM parental: nonselective activator or artifact in parental CHO-K1 calcium assay; activation, % at 3 µM; 360,000 tested, 0.02% active; AID 602247; ATP EC20, Fluo-8 calcium fluorescence; 0% at ATP EC20, 100% at ATP max;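 active = activation above the run cutoff, the mean activation of all test compounds plus 3 SD, cut at about 40% in these data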;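 note: peak over basal fluorescence ratio in a 140 s read after ATP addition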
# M1 PAM: potentiates human M1 receptor response to acetylcholine; activation, % at 3 µM; AID 588819; P11229; 360,000 tested, 0.088% active; CHO-K1 hM1, Fluo-8 calcium fluorescence, ACh EC20; 0% = ACh EC20, 100% = maximal ACh; in the data active = activation above about 19%, passing the limit was not always enough
# CHRM1 agonist: activates human CHRM1 receptor | P11229 | CHO-K1 hM1, Fluo-8 calcium fluorescence, agonist mode; 0% DMSO, 100% acetylcholine EC100 | activation, % at 3 µM | 360,000 tested, 0.33% active | AID 588814;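 active = activation above the run's mean compound activation plus 3 SD, cut at about 16% in these data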;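 note: peak over basal fluorescence ratio within a 140 s kinetic read after compound addition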
# Starred values were filed as active, the others as inactive; . = no result given; ! = repeats disagree. This is a sample that favours compounds with a hit; in the whole collection about 2.3% have one here.
SMILES,CHO-K1 Ca antag,CHO-K1 Ca ag,M1 antag,M1 PAM parental,M1 PAM,CHRM1 agonist
O=C(CCCCCNc1nc(=S)[nH]c2ccccc12)NCCC1=CCCCC1,-17,1,-1,12,2,-6
C[C@@H]1CN(S(=O)C(C)(C)C)[C@@H](CCO)/C1=C\CCO (some centres undefined),3,0,4,12,4,-3
COCCNc1nc(NCc2ccccc2)nc2ccsc12,95*,77*,100*,-16,-33,79*
COc1ccc(Cl)cc1Cn1c(C)c(C(=O)NCc2ccccc2C(F)(F)F)sc1=O,4,0,14,-9,-11,-8
CCOC(=O)C1CCN(C(=O)C(CCSC)NC(=O)c2ccccc2OC)CC1 (centres undefined),-1,0,11,-11,-6,-4
Cc1ccc(-c2nn(CC(=O)N(C)C)c(=O)c3ccccc23)cc1S(=O)(=O)N(C)C,-31,0,-50,12,21*,-3
CCOC(=O)N1CCN(Cc2c(O)ccc3ccccc23)CC1,-3,16*,-5,-7,2,4
Brc1ccccc1OCCCN1CCCCCC1,-21,1,0,22,-2,-8
COc1ccc(Br)cc1S(=O)(=O)Nc1ncn[nH]1,-14,2,-22,2,14,-3
O=C(NC1CCCCC1)N1CCN(c2ccc([N+](=O)[O-])cc2)CC1,13,12,27*,-8,-15,0
CSCCC(NC(=O)c1ccccc1Br)C(=O)NCC1CCCCC1 (centres undefined),-1,0,-5,15,2,-4
COc1ccc(C(=O)Nc2c3c(nn2-c2ccc(Cl)cc2)CS(=O)(=O)C3)cc1,-13,1,-14,-2,7,2
C=C1SC(Nc2c(C)cc(C)cc2C)=NC12CCCCC2,-4,1,68*,-8,-25,-7
CC(C)CCN1CCN(Cc2nc3ccccc3s2)CC1CCO (centres undefined),-16,1,-2,16,0,-5
CCN(c1cccc(C)c1)S(=O)(=O)c1ccc2c3c(cccc13)C(=O)N2,28*,1,6,-8,0,-3
O=C(C1CCN(S(=O)(=O)c2cccc3cccnc23)CC1)N1CCn2c1nc1ccccc12,-3,2,11,10,-1,43*
CCOc1ccc(NC(=O)COc2ccc(C(=O)NCc3cccnc3)cc2OC)cc1,18,0,-18,-22,5,-1
CC1(C)Oc2ccc3ccc(=O)oc3c2[C@@H](O)[C@@H]1O,-20,0,-7,17,1,-4
Cc1ccccc1NC(=O)Cc1nc(COC(=O)c2ccc(S(C)(=O)=O)c([N+](=O)[O-])c2)cs1,5,4,34*,-10,-26,-5
CC(C)CC1NC(=O)c2cc3ccccc3cc2-n2c1nc1cc(Cl)ccc1c2=O (centres undefined),-10,0,-9,22,9,3
CCc1cc(C(=O)Nc2cc(Cl)ccc2N2CCN(C)CC2)sc1C,28*,0,-11,-20,11,0
CN1C(=O)/C(=C\c2ccc(N(C)C)cc2)OC1=S,27*,30*,39*,-18,-22,53*
O=C(Nc1ccccc1)c1ccccc1OCc1ccc(F)cc1,9,3,19,-5,-10,-4
COc1cc(C(=O)OCC(=O)NCCC2=CCCCC2)ccc1OCC(C)C,0,0,-4,9,2,-4
CCOC(=O)c1[nH]c(C)c(C(=O)N2CCN(C(=O)OCC)CC2)c1CC,26*,0,4,-12,1,0
SMILES,CHO-K1 Ca antag,CHO-K1 Ca ag,M1 antag,M1 PAM parental,M1 PAM,CHRM1 agonist
O=C(NCCCN1CCOCC1)c1ccc2c(c1)N(Cc1cccc(Cl)c1)C(=O)CS2,-21,2,65*,-1,-32,-11
O=S1(=O)N[C@@H](Cc2ccccc2)COc2cc(N3CC[C@H](O)C3)ccc21,3,4,.,-14,.,.
Cc1ccc(C(=O)Sc2cccccc2=O)cc1,35*,4,33*,-5,-3,2
NC(=Nc1nc(-c2ccccn2)cc2ccccc12)c1ccccn1,1,0,33*,-17,-14,-1
COc1cccc(CN2CCN(C(c3ccccc3)c3ccccc3)CC2)c1O,-13,0,91*,25,-29,-8
C=CCn1c(CCC(=O)Nc2ccc(C)c(Cl)c2)nnc1SCC(=O)Nc1ccccc1C,-1,16*,7,7,1,-2
Cc1csc(NC(=O)Cc2ccc(Cl)cc2)n1,-9,1,-6,6,7,-1
O=C(/C=C/c1ccccc1[N+](=O)[O-])OCC(=O)N1CCN(c2ccccc2)CC1,2,2,-1,9,0,-3
O=C(O)c1cccc(NC(=S)N/N=C/c2ccccc2OCc2ccc(Br)cc2)c1,27*,1,14,-13,-9,-6
Cn1nc(C(C)(C)C)cc1C(=O)N1CCC(C)(C(=O)NS(=O)(=O)C2CC2)C1 (centres undefined),-9,0,-12,12,12,-1
CCC(C)N(C)Cc1cccc(C2(O)CCN(S(=O)(=O)c3ccc(F)c(C)c3)CC2)c1 (centres undefined),-13,0,81*,5,-27,-11
CCN(c1ccccc1)S(=O)(=O)c1cccc(C(=O)OCC(=O)c2c(N)n(C)c(=O)n(C)c2=O)c1,-20,7,30,5,-17,-4
Nc1ccc(-c2c3ccc(=O)cc-3oc3cc(O)ccc23)c(C(=O)O)c1,29*,108*,29,-14,-15,117*
Cc1ccc(C)c(C(C)NC(=S)NCc2ccc(F)cc2)c1 (centres undefined),-9,17*,11,7,-7,10
COc1ccc(N(C)S(=O)(=O)c2cccc(C(=O)OCC(=O)c3c(N)n(C)c(=O)n(C)c3=O)c2)cc1,8,21*,42*,-16,-23,6
CCOC(=O)C1CCN(CCCSc2ccc(Cl)cc2)CC1,2,1,28*,-11,-19,-11
COc1ccc(-c2ccc(C(=O)N3CCN(C)CC3)c3occc23)c(C)c1,32*,0,-12,-10,9,1
O=C(COC(=O)Cc1c[nH]c2ccccc12)NC1CCS(=O)(=O)C1 (centres undefined),10,0,27*,-21,-8,-2
CCN(CC)CC(C)(C)C(=O)/C=C/c1ccc(/C=C/C(=O)C(C)(C)CN(CC)CC)cc1,25*,0,15,-9,-9,-8
Nc1ccc(N2CCN(c3cccc(Cl)c3)CC2)cc1,-5,3,-6,24,-1,-11
CC(=O)c1ccc(N(CC(=O)NCCc2ccccc2)C(=O)c2csnn2)cc1,1,1,-3,-21,-1,-3
COc1cc(/C=N\NC(=O)C2COc3ccccc3O2)cc(OC)c1O (centres undefined),-4,21*,-12,16,8,1
CS(=O)(=O)N1CC(C(=O)O)Oc2ccc(CC(=O)O)cc21 (centres undefined),15,0,-3,10,0,-4
